The record followed here is ChEMBL document CHEMBL3988442, “University of Dundee, Small-Polar-MMV Screening Library” (2021).

Design in all cases: scale not given: direction of the effect not stated beside the values
Experiment [1] concerns the target Protein translocase subunit SecA (Escherichia coli (strain K12)) (UniProt P10408). The experiment in a line: Assay to Identify E. coli SecA ATPase Inhibitors. The format is functional. The conditions noted are these: 30 µM.
Experiment [2] has as its target T1, Ubiquitin-activating enzyme e1, putative (Leishmania donovani (strain BPK282A1)) (UniProt E9BSI1).
T1 sequence (whole entry): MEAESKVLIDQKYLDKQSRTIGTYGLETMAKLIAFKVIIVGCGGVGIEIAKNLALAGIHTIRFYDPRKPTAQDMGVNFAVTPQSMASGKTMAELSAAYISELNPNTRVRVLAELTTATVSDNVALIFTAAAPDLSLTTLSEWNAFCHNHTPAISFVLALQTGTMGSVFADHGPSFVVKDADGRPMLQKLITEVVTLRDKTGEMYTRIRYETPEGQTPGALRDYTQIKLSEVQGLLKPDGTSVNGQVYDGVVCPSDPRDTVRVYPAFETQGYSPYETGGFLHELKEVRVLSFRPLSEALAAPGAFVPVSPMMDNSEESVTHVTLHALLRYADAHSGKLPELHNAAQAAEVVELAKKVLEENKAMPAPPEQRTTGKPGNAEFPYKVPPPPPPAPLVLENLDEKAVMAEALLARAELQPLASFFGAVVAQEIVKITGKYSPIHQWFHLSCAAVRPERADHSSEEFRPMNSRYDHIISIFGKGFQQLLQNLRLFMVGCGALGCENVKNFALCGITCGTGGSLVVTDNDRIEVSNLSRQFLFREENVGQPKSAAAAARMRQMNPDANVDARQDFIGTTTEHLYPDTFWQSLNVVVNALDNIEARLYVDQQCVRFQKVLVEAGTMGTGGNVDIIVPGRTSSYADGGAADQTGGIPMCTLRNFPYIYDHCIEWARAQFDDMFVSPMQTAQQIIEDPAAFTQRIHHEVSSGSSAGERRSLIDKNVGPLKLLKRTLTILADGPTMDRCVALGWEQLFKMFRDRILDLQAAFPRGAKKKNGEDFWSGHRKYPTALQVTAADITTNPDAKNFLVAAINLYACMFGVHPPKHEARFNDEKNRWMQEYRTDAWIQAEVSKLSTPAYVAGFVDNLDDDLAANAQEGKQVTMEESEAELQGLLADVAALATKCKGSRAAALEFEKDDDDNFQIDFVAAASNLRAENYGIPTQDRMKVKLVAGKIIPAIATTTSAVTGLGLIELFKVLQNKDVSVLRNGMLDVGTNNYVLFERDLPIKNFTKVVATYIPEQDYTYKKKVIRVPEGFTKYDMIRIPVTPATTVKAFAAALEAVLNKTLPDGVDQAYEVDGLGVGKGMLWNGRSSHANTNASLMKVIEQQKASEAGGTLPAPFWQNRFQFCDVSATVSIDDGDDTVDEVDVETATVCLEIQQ
Briefly: Leishmania donovani Ubiquitin Activating Enzyme (LdE1). The format is functional. The conditions noted are these: 30 µM.

Experiment [3] deals with AMP-activated protein kinase, AMPK (Homo sapiens) (UniProt P54646+O43741+P54619+Q9UGJ0+Q9Y478+Q13131+Q9UGI9). The experiment in a line: AMP-dependent Kinase enzyme assay. An in vitro enzyme assay that detects ADP turnover that is directly proportional to AMPK activity. This uses naive AMPK that is activated during the assay with MK-8722. The format is functional. The conditions noted are these: 30 µM.

For experiment [4], the target named is Sialic acid-binding Ig-like lectin 9 (Homo sapiens) (UniProt Q9Y336). Briefly: Hs-Siglec9 ALPHAscreen SOP 20170721. The conditions noted are these: 10 µM. In general terms: Alpha assays give light when donor and acceptor beads are brought close together.
The next experiment concerns Trypanosoma cruzi. Briefly: Trypanosoma cruzi phosphomannomutase and mannose-1-phosphate guanylyltransferase assay. The conditions noted are these: 10 µM. It is filed as functional.
The target of experiment [5] is T2, Arginase-2, mitochondrial (Homo sapiens) (UniProt P78540).
T2 sequence (whole entry): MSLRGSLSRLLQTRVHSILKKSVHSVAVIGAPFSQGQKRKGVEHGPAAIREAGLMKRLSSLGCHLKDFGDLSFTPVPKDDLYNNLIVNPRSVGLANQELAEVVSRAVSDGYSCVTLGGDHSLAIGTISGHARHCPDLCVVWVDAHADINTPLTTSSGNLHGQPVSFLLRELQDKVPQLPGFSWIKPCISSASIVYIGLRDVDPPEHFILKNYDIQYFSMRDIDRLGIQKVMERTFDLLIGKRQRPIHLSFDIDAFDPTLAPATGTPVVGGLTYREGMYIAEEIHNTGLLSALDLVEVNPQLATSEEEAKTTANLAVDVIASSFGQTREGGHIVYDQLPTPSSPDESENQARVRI
The experiment in a line: in vitro enzyme assay to detect the production of urea directly proportional to the activity of Arginase II. Note: in the data most compounds retested in dose-response had high values. It is filed as functional. The conditions noted are these: 33.3 µM.

The target of experiment [6] is T3, Proteasome subunit beta (Trypanosoma cruzi) (UniProt O96673).
T3 sequence (whole entry): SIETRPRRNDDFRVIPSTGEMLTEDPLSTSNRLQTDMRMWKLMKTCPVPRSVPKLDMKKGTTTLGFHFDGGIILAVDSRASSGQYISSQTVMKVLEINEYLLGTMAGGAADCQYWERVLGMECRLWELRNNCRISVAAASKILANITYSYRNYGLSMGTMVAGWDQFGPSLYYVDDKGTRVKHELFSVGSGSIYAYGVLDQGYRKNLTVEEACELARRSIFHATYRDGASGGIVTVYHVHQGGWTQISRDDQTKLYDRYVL
The experiment in a line: Trypanosoma cruzi proteasome chymotrypsin-like activity (TcProtChymo) assay. Note: in the data most compounds retested in dose-response had high values. The format is functional. The conditions noted are these: 9.37 µM.

The species entered for a further experiment is Homo sapiens. The experiment in a line: To identify inhibition of the IFN signalling (Jak-Stat) pathway via expression of an eGFP reporter gene under the control of an IFN-stimulated response element (ISRE) containing MxA promoter. The format is functional. The conditions noted are these: 30 µM. Background: A reporter such as luciferase makes a cellular process visible.

The target in experiment [7] is T4, Tyrosyl-tRNA synthetase, putative (Trypanosoma cruzi (strain CL Brener)) (UniProt Q4DSP6).
T4 sequence (whole entry): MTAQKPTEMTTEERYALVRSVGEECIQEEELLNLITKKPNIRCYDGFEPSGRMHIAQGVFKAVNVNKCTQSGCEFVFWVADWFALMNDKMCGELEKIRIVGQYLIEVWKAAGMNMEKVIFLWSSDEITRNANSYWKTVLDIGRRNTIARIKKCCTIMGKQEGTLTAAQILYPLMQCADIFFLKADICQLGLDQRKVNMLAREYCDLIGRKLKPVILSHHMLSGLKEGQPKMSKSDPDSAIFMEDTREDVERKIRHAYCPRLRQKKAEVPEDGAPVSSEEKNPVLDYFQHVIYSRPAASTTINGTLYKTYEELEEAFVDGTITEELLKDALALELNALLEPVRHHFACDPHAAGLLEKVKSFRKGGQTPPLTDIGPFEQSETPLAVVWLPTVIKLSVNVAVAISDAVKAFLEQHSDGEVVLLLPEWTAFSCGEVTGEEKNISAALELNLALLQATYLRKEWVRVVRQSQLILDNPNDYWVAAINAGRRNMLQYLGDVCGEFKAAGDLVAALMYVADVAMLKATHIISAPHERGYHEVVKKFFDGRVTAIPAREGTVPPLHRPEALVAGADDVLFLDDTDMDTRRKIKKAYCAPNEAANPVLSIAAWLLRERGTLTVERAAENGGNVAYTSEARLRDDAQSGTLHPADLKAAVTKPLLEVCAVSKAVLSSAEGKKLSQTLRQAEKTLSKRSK
The experiment in a line: Trypanosoma cruzi tyrosyl tRNA synthetase (TcYRS) _High Tyrosine SOP. Note: in the data most compounds retested in dose-response had high values. It is filed as functional. The conditions noted are these: 30 µM.

In experiment [8] the target is T4, Tyrosyl-tRNA synthetase, putative (Trypanosoma cruzi (strain CL Brener)). Briefly: Trypanosoma cruzi tyrosyl tRNA synthetase (TcYRS) SOP. The format is functional. The conditions noted are these: 30 µM.
The target of experiment [9] is Chromo domain-containing protein 1 (Saccharomyces cerevisiae (strain ATCC 204508 / S288c) (Baker's yeast)) (UniProt P32657). Briefly: ScCHD-1 Enzyme Inhibition Assay. Note: in the data most compounds retested in dose-response had high values. It is filed as functional. The conditions noted are these: 30 µM.

Each structure is given as a SMILES string. For some of these results: Results with a measured potency or affinity are listed apart.

Sialic acid-binding Ig-like lectin 9 (Homo sapiens), sequence (Q9Y336 whole entry): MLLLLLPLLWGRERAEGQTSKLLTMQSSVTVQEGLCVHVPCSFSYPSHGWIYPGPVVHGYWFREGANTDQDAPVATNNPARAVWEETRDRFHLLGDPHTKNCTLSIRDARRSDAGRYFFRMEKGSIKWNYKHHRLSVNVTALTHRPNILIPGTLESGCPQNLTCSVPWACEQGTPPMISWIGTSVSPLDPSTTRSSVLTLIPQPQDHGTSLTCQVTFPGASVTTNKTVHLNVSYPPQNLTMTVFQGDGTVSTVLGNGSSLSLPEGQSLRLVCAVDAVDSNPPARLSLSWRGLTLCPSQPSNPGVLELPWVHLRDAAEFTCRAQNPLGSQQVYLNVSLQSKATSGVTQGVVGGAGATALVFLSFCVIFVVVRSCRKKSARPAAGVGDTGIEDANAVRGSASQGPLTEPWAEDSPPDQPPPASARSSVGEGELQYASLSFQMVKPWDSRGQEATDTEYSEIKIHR
Chromo domain-containing protein 1 (Saccharomyces cerevisiae (strain ATCC 204508 / S288c) (Baker's yeast)), sequence (P32657 whole entry, the tested form may be a part): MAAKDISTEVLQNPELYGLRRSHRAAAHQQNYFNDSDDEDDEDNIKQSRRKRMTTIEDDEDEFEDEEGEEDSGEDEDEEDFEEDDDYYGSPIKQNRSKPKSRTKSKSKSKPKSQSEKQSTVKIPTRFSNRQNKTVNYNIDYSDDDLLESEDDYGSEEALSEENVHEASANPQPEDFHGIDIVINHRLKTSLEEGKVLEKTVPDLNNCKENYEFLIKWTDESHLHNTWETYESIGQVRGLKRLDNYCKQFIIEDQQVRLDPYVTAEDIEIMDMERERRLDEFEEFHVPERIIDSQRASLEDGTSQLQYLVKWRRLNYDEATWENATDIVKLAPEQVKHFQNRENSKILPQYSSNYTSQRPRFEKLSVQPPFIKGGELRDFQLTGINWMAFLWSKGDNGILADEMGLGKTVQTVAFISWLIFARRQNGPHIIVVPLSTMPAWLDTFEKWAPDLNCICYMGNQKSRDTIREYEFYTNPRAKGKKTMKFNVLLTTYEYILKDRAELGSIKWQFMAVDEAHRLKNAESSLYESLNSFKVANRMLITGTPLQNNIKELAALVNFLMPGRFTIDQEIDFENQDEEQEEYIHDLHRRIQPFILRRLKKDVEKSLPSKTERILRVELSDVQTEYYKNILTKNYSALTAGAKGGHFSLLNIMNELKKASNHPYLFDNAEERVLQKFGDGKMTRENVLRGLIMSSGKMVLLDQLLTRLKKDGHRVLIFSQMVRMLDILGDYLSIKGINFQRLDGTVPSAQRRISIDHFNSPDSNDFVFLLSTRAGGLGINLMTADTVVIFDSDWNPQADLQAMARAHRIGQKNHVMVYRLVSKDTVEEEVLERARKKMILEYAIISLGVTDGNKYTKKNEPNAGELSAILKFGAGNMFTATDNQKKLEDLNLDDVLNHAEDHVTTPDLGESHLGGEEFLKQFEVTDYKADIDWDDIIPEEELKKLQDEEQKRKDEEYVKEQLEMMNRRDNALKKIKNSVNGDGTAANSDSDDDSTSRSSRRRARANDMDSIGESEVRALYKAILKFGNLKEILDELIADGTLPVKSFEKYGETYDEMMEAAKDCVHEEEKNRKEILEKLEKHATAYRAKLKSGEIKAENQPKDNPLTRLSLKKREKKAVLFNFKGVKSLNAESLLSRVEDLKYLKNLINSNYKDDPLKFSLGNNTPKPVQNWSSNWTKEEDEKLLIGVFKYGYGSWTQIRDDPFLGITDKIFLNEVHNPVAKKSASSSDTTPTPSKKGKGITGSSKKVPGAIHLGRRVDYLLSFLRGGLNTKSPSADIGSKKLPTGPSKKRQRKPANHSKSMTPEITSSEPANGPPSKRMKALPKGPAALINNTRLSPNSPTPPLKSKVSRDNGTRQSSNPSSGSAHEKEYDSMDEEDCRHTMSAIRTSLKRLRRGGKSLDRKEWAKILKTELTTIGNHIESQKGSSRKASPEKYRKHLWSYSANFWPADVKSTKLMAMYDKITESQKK
Protein translocase subunit SecA (Escherichia coli (strain K12)), sequence (P10408 whole entry): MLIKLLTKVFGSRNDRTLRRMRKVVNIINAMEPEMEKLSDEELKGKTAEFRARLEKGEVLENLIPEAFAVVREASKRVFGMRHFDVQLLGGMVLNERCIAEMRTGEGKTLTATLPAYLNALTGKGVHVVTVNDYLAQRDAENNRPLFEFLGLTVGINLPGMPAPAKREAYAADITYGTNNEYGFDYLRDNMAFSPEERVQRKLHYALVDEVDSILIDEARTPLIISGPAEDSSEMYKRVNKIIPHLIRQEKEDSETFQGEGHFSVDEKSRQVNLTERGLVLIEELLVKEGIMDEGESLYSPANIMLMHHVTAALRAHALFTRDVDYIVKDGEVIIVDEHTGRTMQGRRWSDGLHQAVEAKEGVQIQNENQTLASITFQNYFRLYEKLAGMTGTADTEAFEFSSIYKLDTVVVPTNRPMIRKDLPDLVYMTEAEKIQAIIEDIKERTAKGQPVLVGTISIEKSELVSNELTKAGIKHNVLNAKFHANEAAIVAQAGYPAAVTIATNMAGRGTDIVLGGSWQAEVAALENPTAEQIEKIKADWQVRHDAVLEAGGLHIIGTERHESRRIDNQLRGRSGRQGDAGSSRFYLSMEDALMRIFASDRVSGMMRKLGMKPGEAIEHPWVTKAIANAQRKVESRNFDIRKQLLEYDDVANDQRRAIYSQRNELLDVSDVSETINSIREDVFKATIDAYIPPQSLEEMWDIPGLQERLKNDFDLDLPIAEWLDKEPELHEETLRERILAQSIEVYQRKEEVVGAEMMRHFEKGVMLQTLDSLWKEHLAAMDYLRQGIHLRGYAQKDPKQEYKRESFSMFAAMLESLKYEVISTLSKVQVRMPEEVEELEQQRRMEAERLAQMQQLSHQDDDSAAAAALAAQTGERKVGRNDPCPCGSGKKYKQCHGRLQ

With `Cc1[nH]nc2ncc(C(=O)N3CCN(CC(C)C)CC3)cc12`, the Percent Effect in experiment [1] was -2.98%; in experiment [2], 15.8%; in [3], 10.4%; in experiment [4], -2.95%; in the experiment on Trypanosoma cruzi, 7.56%; in experiment [5] it was -3.24%. The Percent Effect was 7.36% in [6]; -2.6% in the experiment listed under Homo sapiens; 8.37% in experiment [7]; 23.5% in experiment [8]; -7.62% in [9].
Take `Cc1cc(C(=O)N2CCCC2Cn2nc(C)cc2C)on1` (stereo not drawn): the Percent Effect in [1] is -2.76%; in experiment [2] it was 10.8%; in experiment [3] it was -7.13%; in [4], 13.4%; with Trypanosoma cruzi, 3.87%; in [5] it was -7.62%. For the same compound, the Percent Effect in experiment [6] is 4.14%; in the experiment filed under Homo sapiens, 8.42%; in experiment [7] it was 5.42%; in [8] it was 18.5%; in experiment [9], -8.04%.
As for `CC(C)c1cc(NC(=O)CN2CCCC2Cn2cccn2)on1` (stereo not drawn), the Percent Effect in experiment [1] is -5.87%; in experiment [2] it was 5.26%; in experiment [3], -3.45%; in experiment [4], -1.04%; in the experiment with Trypanosoma cruzi it was -1.59%; in [5] it was 3.24%. Further, the Percent Effect in experiment [6] was -0.761%; in the experiment listed under Homo sapiens, 15.3%; in experiment [7], 7.39%; in experiment [8], 6.17%; in [9], 9.14%.
As for `CN(C(=O)c1cccc(C(=O)NCC(F)(F)F)c1)c1ccccc1`, the Percent Effect in experiment [1] is -6.02%; in experiment [2], -2.6%; in experiment [3], -0.584%; in [4] it was 2.53%; with Trypanosoma cruzi, -5.8%; in experiment [5], -6.9%. Further, the Percent Effect in experiment [6] is 9.82%; in the experiment filed under Homo sapiens, 7.29%; in experiment [7], -1.07%; in experiment [8] it was -8.64%; in [9] it was 0.0055%.
Turning to `CCc1n[nH]c(C2CN(CCc3ccncc3)CCO2)n1` (stereo not drawn), the Percent Effect is -6.01% in [1]; 3.8% in experiment [2]; 7.99% in experiment [3]; 7.24% in experiment [4]; 0.103% with Trypanosoma cruzi; 0.215% in experiment [5]. Further, the Percent Effect in experiment [6] was 1.72%; in the experiment filed under Homo sapiens, 14%; in [7] it was 1.04%; in [8], 7.59%; in experiment [9], -9.31%.
On to `Cc1cc(CN2CCOCS2(=O)=O)ccc1F`, for which the Percent Effect in experiment [1] was 2.12%; in experiment [2] it was 5.41%; in [3], -2.01%; in experiment [4] it was 3.16%; with Trypanosoma cruzi, -5.21%; in experiment [5], 4.29%. For the same compound, the Percent Effect is 16.4% in experiment [6]; 9.21% in the experiment filed under Homo sapiens; 4.76% in [7]; 4.88% in experiment [8]; -2.56% in experiment [9].
On to `CCc1ncc2c(n1)CN(Cc1nc(-c3ccsc3)oc1C)CC2`, for which the Percent Effect in [1] is -6.04%; in experiment [2] it was -18.4%; in experiment [3] it was -33%; in [4] it was 12.2%; in the experiment with Trypanosoma cruzi, -1.77%; in experiment [5], -0.719%. Also, the Percent Effect was 9.73% in experiment [6]; -1.35% in the experiment listed under Homo sapiens; 19.2% in experiment [7]; 16.1% in [8]; 2.49% in experiment [9].
For `Cc1cc(CNC(=O)NC(C)c2ccc(N3CCOCC3)cc2)no1` (stereo not drawn), the Percent Effect was -5.74% in experiment [1]; 10.4% in [2]; -1.83% in experiment [3]; 16.5% in experiment [4]; 5.61% in the experiment with Trypanosoma cruzi; -6.9% in experiment [5]. Further, the Percent Effect was 11.8% in experiment [6]; -5.95% in the experiment listed under Homo sapiens; 4.3% in experiment [7]; 8.64% in experiment [8]; -6.04% in experiment [9].
